Results on six sequences are retold here after article PMC11574364.

Some targets named below: RBM8A (Homo sapiens, UniProt Q9Y5S9); hnRNP E2(3) (Homo sapiens, UniProt Q15366); RBMY1F (Homo sapiens, UniProt Q15415).
Holding throughout (experiment): protein domain microarray probed with biotinylated miRNA; Domain array: 20 mM Tris-HCl pH 7.4, 200 mM KCl, 0.2 mM EDTA, 0.05% NP40, 2 ug/ul heparin, overnight 4 C. ORF array: PBS pH 7.0 with RNase inhibitor, 100 ng RNA; high values mean tight binding
Holding throughout (conditions): ssRNA

A further assay addresses T1, PGC-1 alpha (Homo sapiens, UniProt Q9UBK2).
T1 sequence: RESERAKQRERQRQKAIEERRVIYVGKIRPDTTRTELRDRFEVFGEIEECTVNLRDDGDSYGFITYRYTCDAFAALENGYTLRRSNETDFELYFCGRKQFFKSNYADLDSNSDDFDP

A further assay concerns the target T2, NOVA1(3) (Homo sapiens, UniProt P51513).
T2 sequence: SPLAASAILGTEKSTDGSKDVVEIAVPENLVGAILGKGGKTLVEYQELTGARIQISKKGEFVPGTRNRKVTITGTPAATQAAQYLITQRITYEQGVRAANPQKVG

Another assay has as its target T3, SFRS2 (Homo sapiens, UniProt Q01130).
T3 sequence: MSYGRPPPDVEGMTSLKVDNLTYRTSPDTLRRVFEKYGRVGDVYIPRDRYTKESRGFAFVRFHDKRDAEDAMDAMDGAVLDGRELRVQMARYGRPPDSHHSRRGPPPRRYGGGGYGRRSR

The next assay concerns the target T4, STRBP(2) (Homo sapiens, UniProt Q96SI9).
T4 sequence: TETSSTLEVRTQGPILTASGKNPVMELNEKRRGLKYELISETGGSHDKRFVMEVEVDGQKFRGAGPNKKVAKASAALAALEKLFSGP

In the next assay the target is T5, KHDRBS3 (Homo sapiens, UniProt O75525).
T5 sequence: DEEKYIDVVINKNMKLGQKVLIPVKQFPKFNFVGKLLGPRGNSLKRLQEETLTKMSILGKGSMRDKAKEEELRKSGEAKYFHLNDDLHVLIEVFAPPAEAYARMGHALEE

For another assay, the target named is T6, PGC-1 beta (Homo sapiens, UniProt Q86YN6).
T6 sequence: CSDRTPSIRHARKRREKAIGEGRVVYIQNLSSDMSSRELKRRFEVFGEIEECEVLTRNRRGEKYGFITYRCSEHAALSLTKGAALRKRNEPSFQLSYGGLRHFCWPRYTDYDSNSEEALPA

The next assay concerns the target T7, RBM12(1-2) (Homo sapiens, UniProt Q9NTZ6).
T7 sequence: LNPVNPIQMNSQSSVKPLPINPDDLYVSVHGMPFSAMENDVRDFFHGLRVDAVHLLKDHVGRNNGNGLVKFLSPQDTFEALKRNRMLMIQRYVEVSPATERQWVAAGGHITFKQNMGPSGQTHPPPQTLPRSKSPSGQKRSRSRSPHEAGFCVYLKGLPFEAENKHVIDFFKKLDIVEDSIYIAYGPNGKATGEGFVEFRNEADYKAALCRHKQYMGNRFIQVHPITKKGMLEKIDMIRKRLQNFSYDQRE

Sequence of hnRNP E2(3) (Q15366 269-365): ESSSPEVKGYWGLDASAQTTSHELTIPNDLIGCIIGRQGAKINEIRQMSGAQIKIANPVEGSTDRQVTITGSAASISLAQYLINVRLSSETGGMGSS
Sequence of RBMY1F (Q15415 1-110): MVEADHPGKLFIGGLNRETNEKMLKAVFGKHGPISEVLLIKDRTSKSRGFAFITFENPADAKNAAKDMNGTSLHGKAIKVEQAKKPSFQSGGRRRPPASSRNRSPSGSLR

AGAGGUAGUAGGUUGCAUAGUU: the binding signal with RBM8A amounted to 530 ± 30.3 fluorescence intensity; in the assay with PGC-1 alpha, 50.4 ± 6.92 fluorescence intensity; with NOVA1(3) it was 1990 ± 38.5 fluorescence intensity; with SFRS2, 1507 ± 5.18 fluorescence intensity; in the assay with STRBP(2) it was 38.5 ± 2.51 fluorescence intensity; with KHDRBS3 it was 26.3 ± 5.34 fluorescence intensity. Moreover, the binding signal with PGC-1 beta was 196 ± 13.5 fluorescence intensity; with hnRNP E2(3) it was 21.7 ± 1.28 fluorescence intensity; with RBM12(1-2) it was 1270 ± 68.8 fluorescence intensity; in the assay with RBMY1F it was 2241 ± 17.4 fluorescence intensity.

Regarding UGAGGUAGUAGGUUGUAUGGUU, the binding signal with RBM8A stood at 462 ± 23.2 fluorescence intensity; with PGC-1 alpha, 61.6 ± 8.6 fluorescence intensity; with NOVA1(3), 111 ± 7.91 fluorescence intensity; in the assay with SFRS2 it was 1110 ± 31.5 fluorescence intensity; in the assay with STRBP(2), 56.6 ± 5.37 fluorescence intensity; with KHDRBS3 it was 22.9 ± 1.58 fluorescence intensity. Besides, the binding signal is 260 ± 19.3 fluorescence intensity with PGC-1 beta, 20.2 ± 0.297 fluorescence intensity in the assay with hnRNP E2(3), 1230 ± 64.3 fluorescence intensity with RBM12(1-2) and 1430 ± 254 fluorescence intensity with RBMY1F.

As for UGAGGUAGUAGGUUGUGUGGUU, the binding signal with RBM8A amounted to 492 ± 15.8 fluorescence intensity; with PGC-1 alpha, 72.3 ± 6.39 fluorescence intensity; with NOVA1(3) it was 202.3 ± 0.523 fluorescence intensity; with SFRS2, 1219 ± 7.53 fluorescence intensity; with STRBP(2), 83.8 ± 5.54 fluorescence intensity; with KHDRBS3, 28.2 ± 0.368 fluorescence intensity. The binding signal was found to be 385 ± 12.8 fluorescence intensity with PGC-1 beta, 20.3 ± 0.735 fluorescence intensity in the assay with hnRNP E2(3), 1210 ± 36.7 fluorescence intensity in the assay with RBM12(1-2) and 1478 ± 10.7 fluorescence intensity with RBMY1F.

In the case of CAGUGCAAUGAUGAAAGGGCAU, the binding signal turned out to be 194 ± 11.7 fluorescence intensity with RBM8A; 52.5 ± 18.4 fluorescence intensity with PGC-1 alpha; 735.5 ± 6.54 fluorescence intensity in the assay with NOVA1(3); 1100 ± 38.7 fluorescence intensity in the assay with SFRS2; 23.5 ± 3.87 fluorescence intensity with KHDRBS3; 78.9 ± 4.49 fluorescence intensity with PGC-1 beta. Further, the binding signal with hnRNP E2(3) stood at 21.9 ± 0.262 fluorescence intensity; with RBM12(1-2), 873 ± 45.6 fluorescence intensity; with RBMY1F, 1404 ± 5.42 fluorescence intensity.

For the sequence UAGCUUAUCAGACUGAUGUUGA, the binding signal in the assay with NOVA1(3) was 126.9 ± 0.87 fluorescence intensity; with SFRS2 it was 480 ± 21.9 fluorescence intensity; with hnRNP E2(3), 20.9 ± 1.85 fluorescence intensity; in the assay with RBM12(1-2), 271 ± 62.1 fluorescence intensity; with RBMY1F, 865 ± 36.1 fluorescence intensity.

Take UGAGGUAGUAGGUUGUAUAGUU: the binding signal with RBM8A worked out at 23.6 ± 8.27 fluorescence intensity; in the assay with NOVA1(3), 39 ± 1.15 fluorescence intensity; with SFRS2, 464 ± 35 fluorescence intensity; with KHDRBS3, 21.1 ± 1.79 fluorescence intensity; with PGC-1 beta, 45.6 ± 6.99 fluorescence intensity; in the assay with hnRNP E2(3) it was 23.4 ± 0.594 fluorescence intensity. Also, the binding signal turned out to be 321 ± 62.5 fluorescence intensity with RBM12(1-2) and 1000 ± 19 fluorescence intensity with RBMY1F.
